D2 PAM-1: D2 dopamine receptor (human) potentiation. potentiation, % at 10 µM. HEK293 T-REx D2, calcium flux, EC20 dopamine potentiation. 340,000 compounds, 0.34% hits. P14416;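 active = potentiation over 3 SD above the plate norm, cut at about 30% in these data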; note: 0% is about no effect
Target sequence (P14416 whole entry, looked up): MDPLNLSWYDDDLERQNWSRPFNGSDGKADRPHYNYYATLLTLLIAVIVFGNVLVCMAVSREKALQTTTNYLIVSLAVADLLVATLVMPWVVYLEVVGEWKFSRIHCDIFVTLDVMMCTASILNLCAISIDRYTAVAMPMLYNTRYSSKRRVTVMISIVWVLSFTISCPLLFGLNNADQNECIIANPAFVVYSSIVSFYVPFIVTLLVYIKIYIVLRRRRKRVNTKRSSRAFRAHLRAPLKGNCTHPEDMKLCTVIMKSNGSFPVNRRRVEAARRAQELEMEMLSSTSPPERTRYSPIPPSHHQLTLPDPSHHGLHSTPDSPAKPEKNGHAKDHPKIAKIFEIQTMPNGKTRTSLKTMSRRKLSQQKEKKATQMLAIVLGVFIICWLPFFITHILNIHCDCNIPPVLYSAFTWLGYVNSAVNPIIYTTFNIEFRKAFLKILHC
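Calcium flux readout, no-wash dye, 1 read/s. Inducible HEK293 Trex D2 line, overnight 30 C. Compound alone 180 s (agonist flags), then EC20 dopamine, another 180 s to score potentiation.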
D2 ag-1: human D2 receptor agonism in beta-arrestin assay. AID 624465. activation, % (concentration not given with the values). 360,000 compounds, 0.084% hits. DiscoveRx PathHunter D2 beta-arrestin, luminescence, 90 min; 100% = 57 uM dopamine signal; in the data active = activation above about 40%
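DiscoveRx PathHunter D2 beta-arrestin cells (2,100/well) attached overnight, then compound-stimulated 90 min at 37 C in HBSS/10 mM HEPES/0.1% Tween-20 buffer; beta-galactosidase complementation read by luminescence after 1 h at ambient temperature. Dopamine 57 uM final (EC100) as control.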
D2 PAM-2: potentiates the human D2 dopamine receptor allosterically | P14416 | DiscoveRx D2 beta-arrestin cells, luminescence, 90 min; 100% = 57 uM dopamine signal | potentiation, % (no concentration beside the values) | 360,000 compounds, 0.23% hits | AID 624464; in the data active = potentiation above about 50%
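D2 cells co-treated with compound plus 50 nM dopamine (EC20) for 90 min at 37 deg C to detect potentiation. Beta-arrestin recruitment was read as enzyme-fragment luminescence after 1 h at ambient temperature. Full response was set by 57 uM dopamine.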
D2 antagonist: D2 dopamine receptor (human) antagonism | AID 485344 | inhibition, % at 10 µM | P14416 | HEK293 TREx D2 cells, calcium flux, dopamine EC80 | 340,000 compounds, 2% hits; in the data active = inhibition above about 30%; inactive = below that, where a call was filed; note: 0% is about no effect
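Cells plated overnight at 30 C with tetracycline; no-wash calcium dye, 30–90 min RT; 10 s baseline; compound pinned; 180 s read; EC80 dopamine added; another 180 s read.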
D2 ag-2: D2 dopamine receptor (human) agonism. HEK293 T-REx D2 cells, calcium flux agonist mode. activation, % at 2 µM. AID 485358. P14416. 340,000 compounds, 0.53% hits;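 active = activation over 3 SD above normal in the single-dose calcium agonist read, cut at about 30% in these data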; note: 0% is about no effect
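In this primary screen, compounds producing a positive calcium signal within 180 s of addition to tetracycline-induced, force-coupled HEK293 Trex D2 cells are flagged; cells are dye-loaded with a no-wash calcium kit beforehand.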
Starred values were filed as active, the others as inactive; ? = inconclusive; nt = not tested or not shown. In the library only some 2.4% were active in any assay of this set; here they are far more common.

SMILES	D2 PAM-1	D2 ag-1	D2 PAM-2	D2 antagonist	D2 ag-2
CCN1CCN(c2ccc(N)c(C)c2)CC1	-9	-2	-12	49*	0
CN1CCN(Cc2ccc(Br)s2)CC1	-22	3	-24	13	-1
COc1ccc(-n2nnnc2C(CCc2ccccc2)N2CCC(n3c(=O)[nH]c4ccccc43)CC2)cc1 (stereo not given)	nt	?	27	nt	nt
O=C(CN1CC=C(c2ccccc2)CC1)Nc1c(Cl)cccc1Cl	-23	-4	-29	7	27
CCOC(=O)c1c(C)n(Cc2ccco2)c2c1cc(O)c1ccccc12	-6	?	72*	-9	1
Cc1[nH]c2ccccc2c1CCCNC1CCCCC1	-26	-8	-30	39*	1
CCN(CC)C(=O)c1ccc(NC(=O)CCn2nc(-c3ccc(C)cc3)c3ccccc3c2=O)cc1	16	nt	nt	nt	nt
O=C(Cc1ccccc1)N1CCN(Cc2ccc([N+](=O)[O-])cc2)CC1	-2	-3	-5	1	0
COc1ccc(F)cc1C(=O)C1CCCN(Cc2ccc(O)cc2)C1 (stereo not given)	-22	-3	-14	72*	0
O=C(Nc1ccc2c(c1)OCO2)c1cccn(Cc2ccc(F)cc2)c1=O	2	nt	nt	nt	1
Cc1ccc(-c2cc(-c3ccccc3)cc(-c3ccccc3)[n+]2-c2ccccc2)cc1	-3	11	11	38*	2
Cc1ccc(CN2CCN(Cc3ccccc3F)CC2)cc1	-15	-4	-21	39*	-1
C1=C(c2c[nH]c3ccccc23)CCN(Cc2ccccc2)C1	-21	-19	6	70*	0
CN1C(=O)N(C)C(=O)C2(Sc3ccccc3C2=O)C1=O	-2	-2	-5	-9	0
O=C1Nc2ccccc2Sc2ccccc21	-1	-3	-1	2	0
COC(=O)C1=C(c2ccccc2OCc2ccccc2)C[C@@H]2CC[C@H]1N2C(=O)NCc1cccc(F)c1	1	-3	-12	-12	0
CC1CN(c2cc([N+](=O)[O-])ccc2Cl)CC(C)N1 (stereo not given)	-19	-3	-4	69*	0
Cc1ccccc1OCC(=O)N1CCN(CCc2ccccn2)CC1	-11	nt	nt	nt	1
Clc1ccccc1CNCCc1c[nH]c2ccccc12	nt	0	-33	nt	nt
CN1CC=C(c2c[nH]c3ccccc23)CC1	-22	-2	-13	75*	0
Cc1ccc(Cl)cc1NC(=O)N(Cc1ccc2c(c1)OCO2)C1CCN(Cc2ccccc2)CC1	-19	nt	nt	nt	2
Cc1ccccc1-c1nc(CN2C(=O)CN=C(c3ccccc3)c3ccccc32)c(C)o1	-3	nt	nt	nt	9
COc1ccc(C(CNC(=O)c2ccc3c(c2)CCC3)N(C)C)cc1 (stereo not given)	-28	-4	-17	80*	-1
Cc1ccc(NC(=O)CN2C(=O)CN=C(c3ccccc3)c3ccccc32)cc1Cl	-11	nt	nt	nt	0
CN1CCN(c2ncnc(Cl)c2N)CC1	-20	-4	-12	-17	1
SMILES	D2 PAM-1	D2 ag-1	D2 PAM-2	D2 antagonist	D2 ag-2
Cc1ccc(S(=O)(=O)N(C)C)cc1NC(=O)C(C)[N+]12CCN(CC1)CC2 (stereo not given)	-6	-4	5	32*	-7
Cc1nnc(NC(=O)c2cccn(Cc3ccccc3F)c2=O)s1	2	nt	nt	nt	2
COc1ccccc1N1CCN(Cc2cccc(Br)c2)CC1	-25	-4	-2	76*	-1
CCN1CCN(Cc2cc(Br)ccc2O)CC1	-21	0	-40	64*	1
Cc1[nH]c2ccccc2c1C(=O)CN1CC=C(c2ccccc2)CC1	-28	-3	-8	10	3
CC(C)NC(C)C(=O)c1ccc2ccccc2c1 (stereo not given)	19	-12	-20	46*	-1
CSc1ccc(CN2CCN(c3ccccc3C)CC2)cc1	-32	3	-15	71*	0
CCc1ccc(OCC(=O)N2CCN(CCc3ccncc3)CC2)cc1	19	nt	nt	nt	nt
CCN(CC)CCCOC(=O)C(OC(C)C)(c1ccccc1)c1ccccc1	-25	-2	-17	57*	-1
COc1ccccc1OCC#CCN1CCCC(C)C1 (stereo not given)	-38	-5	4	57*	0
O=C(NCc1ccc(C(=O)N2CCC3(CC2)OCCO3)cc1)c1ccc2c(c1)OCO2	5	-2	-7	-22	0
Cc1cccc(-n2c(/C=C/c3cn(C)c4ccccc34)nc3ccccc3c2=O)c1	-4	nt	nt	nt	0
Cc1cc(-n2c(/C=C/c3cccs3)nc3ccccc3c2=O)ccc1Br	9	nt	nt	nt	1
Cc1ccc(-n2c(/C=C/c3ccc(Br)s3)nc3ccccc3c2=O)cc1C	-3	nt	nt	nt	0
Cc1ccccc1CN1C(=O)CN=C(c2ccccc2)c2cc(Cl)ccc21	-12	nt	nt	nt	2
Cc1cccc(OCC(=O)N2CCN(Cc3cc(=O)n4nc(-c5ccccc5Cl)sc4n3)CC2)c1	9	nt	nt	nt	0
Cc1ccccc1Cn1cccc(C(=O)Nc2cc(Cl)ccc2C#N)c1=O	-12	nt	nt	nt	nt
CCOc1ccc2nc(NC(=O)c3cccn(Cc4ccccc4)c3=O)sc2c1	3	nt	nt	nt	1
Cc1ccc(C2CC3CCC(C2)N3Cc2ccccc2F)cc1 (stereo not given)	-30	1	-14	68*	-1
COc1ccc(C(c2c(O)c3ccccc3oc2=O)c2c(C)n(C)n(-c3ccccc3)c2=O)cc1 (stereo not given)	-4	-4	-3	93*	1
CNc1ccc2oc(C[C@H]3O[C@@]4(CC[C@H]3C)O[C@H]([C@H](C)C(=O)c3ccc[nH]3)[C@H](C)C[C@H]4C)nc2c1C(=O)O	-18	-11	-16	62*	96*
Nc1ccc2ccc3cccc[n+]3c2c1	3	-1	4	1	31*
CCOc1ccc(CN(CCc2ccc3c(c2)OCO3)Cc2cccc(C)c2)cc1	-23	nt	nt	nt	nt
CN1CCc2c([nH]c3ccccc23)C1	-25	-4	-105	51*	0
Cc1cc(C)cc(OCC(=O)Nc2ccc(Cl)cc2C(=O)c2ccccc2)c1	-8	nt	nt	nt	-1
COc1ccc(-c2nc(CN3C(=O)CN=C(c4ccccc4)c4ccccc43)c(C)o2)cc1	-3	nt	nt	nt	nt
CCc1ccccc1NC(=O)c1cccn(Cc2ccccc2F)c1=O	-1	nt	nt	nt	1
O=C(COc1ccccc1[N+](=O)[O-])N1CCN(CCc2ccncc2)CC1	-8	nt	nt	nt	1
COc1cccc(CN2CC=C(c3ccc(F)cc3)CC2)c1	-23	1	-12	72*	3
COc1cc(Br)cc(CN2CCN(C)CC2)c1O	-29	-1	-18	5	-1
